High-throughput results as filed in PubChem BioAssay.
NS1 inh: qHTS Assay for Inhibitors of Influenza NS1 Protein Function. Potency, µM (doses to about 46.1 µM). 0.4% of 270,000 active; calls by dose curve; further: actives are rising curves; nearly all actives have a fitted effect of over 50% in size
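OD600 was taken as the measure of yeast growth restored by compound in an NS1-expressing S. cerevisiae strain. Cells had been washed out of glucose medium and diluted 1:100 into galactose -URA medium, pH 6.0.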
SARS PLpro yeast: qHTS of Yeast-based Assay for SARS-CoV PLP; S. cerevisiae expressing SARS-CoV PLpro, growth rescue; Potency, µM (series often up to 32.9 µM), usual class: activators; 0.19% of 330,000 active; AID 485353, 2010; calls by dose curve; further: nearly all actives have a fitted effect of over 55% in size
Pf growth 48h: Primary qHTS for delayed death inhibitors of the malarial parasite plastid, 48 hour incubation; P. falciparum luciferase growth in erythrocytes, 48 h; Potency, µM (titrated, usually from 28.7 µM), usual class: inhibitors; 5.9% of 310,000 active; AID 504832, 2011
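Growth was read as firefly luciferase luminescence after a 48 h, 37 C, 5% CO2 exposure of compounds to reporter-bearing P. falciparum cultures (0.1% parasitemia, 2% hematocrit final) in Albumax-supplemented RPMI 1640.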
AMA1-RON2 inh: qHTS for Inhibitors of AMA1-RON; Towards Development of Antimalarial Drug Lead: Primary Screen | AlphaScreen AMA1-biotinylated RON2 peptide binding | Potency, µM (titrated, usually from 58.2 µM), actives largely listed as inhibitors | 0.2% of 360,000 active; further: nearly all actives have a fitted effect of over 45% in size
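AMA1 (3D7) with his tag at 25 nM final met compounds first, then biotinylated RON2 peptide at 25 nM; detection used donor plus acceptor beads, 10 µg/mL apiece, read by AlphaScreen after 30 min at room temperature.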
Pf growth 96h: Primary qHTS for delayed death inhibitors of the malarial parasite plastid, 96 hour incubation | P. falciparum luciferase reporter growth, 96 h | Potency, µM (top dose mostly 28.7 µM), most hits filed as inhibitors | 6.9% of 320,000 active
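Plates of compound plus infected erythrocytes (2% hematocrit, 0.05% parasitemia final) incubate 96 hours, 37 C, 5% CO2. Detection reagent added; reduced luminescence from the parasites' luciferase reporter flags inhibition.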
HCV inhibitor: qHTS Assay for Inhibitors of Hepatitis C Virus (HCV) | Huh7.5.1 HCVcc-Cre infection, luciferase reporter, 44 h | AID 651820, 2012 | 3.4% of 340,000 active | Potency, µM (highest dose often 41.8 µM), most hits filed as inhibitors
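Cells seeded at 1,000/well and cultured 4 h, then compounds added followed by HCVcc-Cre virus (~0.5 moi). After 44 h further culture, luciferase substrate was added, plates held 15 min at room temperature, and luminescence read for 15 sec.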
A number is an active result; [ ] = another dose, or the depositor's remark. A selection: hits, their analogues and other compounds. The true share with any hit is near 12%. Unless noted, the call rests on the fitted dose curve; in most records, active means well fitted curve in the direction sought with a large enough effect; inconclusive means small, poorly fitted or top-dose-only effect, or another doubt; inactive means no such curve, though single readings can be large; an effect the other way counts as inactive or inconclusive.

How did CCN1C(=O)[C@H]2[C@@H](c3ccc(-c4ccc(OC)cc4)cc3)N[C@@](CC(C)C)(C(=O)OC)[C@H]2C1=O do in these assays?
SARS PLpro yeast: inactive; Pf growth 48h: 12µM; AMA1-RON2 inh: inactive; Pf growth 96h: 12µM; HCV inhibitor: inactive

How did CSc1cccc(NC(=O)/C=C/c2ccco2)c1 do in these assays?
SARS PLpro yeast: inactive; Pf growth 48h: inactive; AMA1-RON2 inh: inactive; Pf growth 96h: inactive; HCV inhibitor: inactive

How did O=[N+]([O-])c1ccc(OC(F)F)c(/C=N/n2cnnc2)c1 do in these assays?
NS1 inh: inactive; SARS PLpro yeast: inactive; Pf growth 48h: inactive; AMA1-RON2 inh: inactive; Pf growth 96h: inactive; HCV inhibitor: inactive

What do the screens show for `Cc1noc(/C=C/c2cccs2)c1S(=O)(=O)N1CCC(C(=O)NCCCN2CCC(C)CC2)CC1`?
SARS PLpro yeast: inactive; Pf growth 48h: inactive; AMA1-RON2 inh: inactive; Pf growth 96h: inactive; HCV inhibitor: 11µM

How did COc1ccc(NC(=O)c2cc(-c3cc(OC)c(OC)c(OC)c3)nc3ccccc23)cc1OC do in these assays?
NS1 inh: inactive; SARS PLpro yeast: inactive; Pf growth 48h: 13µM; AMA1-RON2 inh: inactive; Pf growth 96h: inconclusive; HCV inhibitor: inconclusive

What do the screens show for `CCOC(=O)c1sc(NC(=O)CCN2C(=O)c3ccccc3C2=O)c(C(=O)OCC)c1C`?
NS1 inh: inactive; SARS PLpro yeast: inactive; Pf growth 48h: inactive; AMA1-RON2 inh: inactive; Pf growth 96h: 13.1µM; HCV inhibitor: inconclusive

How did COc1ccc(CC(=O)NCc2ccc3c(c2)cc(C)n3C)cc1OC do in these assays?
SARS PLpro yeast: inactive; Pf growth 48h: inactive; AMA1-RON2 inh: inactive; Pf growth 96h: inconclusive; HCV inhibitor: inconclusive

How did NC(=S)n1[nH]c(-c2ccc([N+](=O)[O-])cc2)c(N=Nc2ccc(Cl)cc2)c1=O do in these assays?
NS1 inh: inactive; SARS PLpro yeast: inactive; Pf growth 48h: inconclusive; AMA1-RON2 inh: inactive; Pf growth 96h: inactive; HCV inhibitor: 6.3µM

What do the screens show for `COC(=O)/C=C1/S/C(=N/NC(=O)c2ccccc2OC)NC1=O`?
NS1 inh: inactive; SARS PLpro yeast: inconclusive; Pf growth 48h: inconclusive; AMA1-RON2 inh: inactive; Pf growth 96h: 12µM; HCV inhibitor: inactive

Results for COC(=O)C1=C(c2cccc(OC)c2OC)C[C@@H]2CC[C@H]1N2C(=O)NCc1ccccc1 ?
AMA1-RON2 inh: inactive; HCV inhibitor: inactive

What do the screens show for `Cc1ccc(S(=O)(=O)Nc2cccc(-c3ccc4nnc(C)n4n3)c2)s1`?
SARS PLpro yeast: inactive; Pf growth 48h: inactive; AMA1-RON2 inh: inactive; Pf growth 96h: inactive; HCV inhibitor: inactive

Results for Cc1cc([N+](=O)[O-])nn1CC(=O)NCc1nc2ccccc2[nH]1 ?
SARS PLpro yeast: inactive; Pf growth 48h: inactive; AMA1-RON2 inh: inactive; Pf growth 96h: inconclusive; HCV inhibitor: inactive

How did COc1ccc(NC(=O)CN2C(=O)COc3ccc(S(=O)(=O)N4CCCCCC4)cc32)cc1 do in these assays?
NS1 inh: inactive; SARS PLpro yeast: inactive; Pf growth 48h: inactive; AMA1-RON2 inh: inactive; Pf growth 96h: 10µM; HCV inhibitor: inconclusive

What do the screens show for `O=C(Cc1n[nH]c(=O)[nH]c1=O)N/N=C/CCc1ccccc1`?
NS1 inh: inactive; SARS PLpro yeast: inactive; Pf growth 48h: inactive; AMA1-RON2 inh: inactive; Pf growth 96h: inactive; HCV inhibitor: inactive

Results for CCN(Cc1ccccc1)C(c1ccccn1)c1nnnn1C(C)(C)CC (stereo unspecified) ?
NS1 inh: inactive; SARS PLpro yeast: inactive; Pf growth 48h: inconclusive; AMA1-RON2 inh: inactive; Pf growth 96h: inactive; HCV inhibitor: inactive

Results for Cc1cccc(-c2nc3c(c(=O)c4ccccc4n3C)c(=O)n2-c2ccccc2)c1 ?
NS1 inh: inactive; SARS PLpro yeast: inactive; Pf growth 48h: 1.7µM; AMA1-RON2 inh: inactive; Pf growth 96h: 1.7µM; HCV inhibitor: inactive

How did CCOC(=O)c1c(-c2cccs2)csc1NC(=O)C(C)(C)C do in these assays?
NS1 inh: inactive; SARS PLpro yeast: inactive; Pf growth 48h: 13.1µM; AMA1-RON2 inh: inactive; HCV inhibitor: inconclusive

What do the screens show for `CN1CCN(CCOc2cccc(Cl)c2)CC1`?
NS1 inh: inactive; SARS PLpro yeast: inactive; Pf growth 48h: inactive; AMA1-RON2 inh: inactive; Pf growth 96h: 10µM; HCV inhibitor: inactive

How did Cc1sc2ccccc2[n+]1CC(=O)O do in these assays?
NS1 inh: inactive; SARS PLpro yeast: inactive; Pf growth 48h: inconclusive; AMA1-RON2 inh: inactive; Pf growth 96h: inconclusive; HCV inhibitor: inactive

Results for O=C(NC(=S)Nc1ccc(N2CCOCC2)c(Cl)c1)C(c1ccccc1)c1ccccc1 ?
NS1 inh: inactive; SARS PLpro yeast: inactive; Pf growth 48h: inactive; AMA1-RON2 inh: inactive; Pf growth 96h: inconclusive; HCV inhibitor: inactive

What do the screens show for `COc1ccc(C[C@@H]2CN3C(=NC[C@@H]3C)N2C[C@H](C)NC(=O)CCC2CCCCC2)cc1`?
NS1 inh: inactive; SARS PLpro yeast: inactive; Pf growth 48h: inconclusive; AMA1-RON2 inh: inactive; Pf growth 96h: inconclusive; HCV inhibitor: inactive

Results for Cc1n[nH]c(C)c1CCCOc1ccccc1 ?
NS1 inh: inactive; SARS PLpro yeast: inconclusive; AMA1-RON2 inh: inactive; Pf growth 96h: inactive; HCV inhibitor: inactive

What do the screens show for `c1ccc2[nH]c(-c3ccncc3)nc2c1`?
NS1 inh: inactive; SARS PLpro yeast: inactive; Pf growth 48h: inactive; AMA1-RON2 inh: inactive; Pf growth 96h: inconclusive; HCV inhibitor: inactive

Results for CCc1c(O)nc(SCC(=O)N(CC)CC)[nH]c1=O ?
NS1 inh: inactive; SARS PLpro yeast: inactive; Pf growth 48h: inconclusive; AMA1-RON2 inh: inactive; Pf growth 96h: 13.1µM; HCV inhibitor: inactive

Results for CSc1cccc(NC(=O)/C=C/c2ccccc2)c1 ?
NS1 inh: inactive; SARS PLpro yeast: inactive; Pf growth 48h: inactive; AMA1-RON2 inh: inactive; Pf growth 96h: 10µM; HCV inhibitor: inconclusive

What do the screens show for `Cc1ccc(NC2=C/C(=N/S(=O)(=O)c3cccs3)c3ccccc3C2=O)cc1C`?
NS1 inh: inactive; SARS PLpro yeast: inactive; Pf growth 48h: 0.66µM; AMA1-RON2 inh: inactive; Pf growth 96h: inactive; HCV inhibitor: inactive

How did CCOC(=O)c1sc(NC(=O)CCN2CCC(C)CC2)c(C(=O)OCC)c1C do in these assays?
SARS PLpro yeast: inactive; Pf growth 48h: inactive; AMA1-RON2 inh: inactive; Pf growth 96h: inactive; HCV inhibitor: inconclusive

Results for COc1ccccc1C(CNC(=O)CN1C(=O)NC(C)(c2ccc3ccccc3c2)C1=O)N1CCCC1 (stereo unspecified) ?
AMA1-RON2 inh: inactive; HCV inhibitor: inactive
